These results are taken from PubChem BioAssay (NCI).

Each structure is given as a SMILES string. The panel holds about 79,000 compounds, 15% with a hit somewhere; the sample as a whole holds those more often. A number with no mark means an inactive call. Activity calls are given as the source filed them. Rule as the data show it: active = growth inhibition above about 70%; inactive = the rest.

Experiment [1] is described as follows: NCI Yeast Anticancer Drug Screen. Data for the rad50 strain (AID 155).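 Also: 0% = growth of vehicle-only cultures of the same strain.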 The note with it: S. cerevisiae rad50 strain growth inhibition; at 50.0 µM; stronger effect = higher value. The method, boiled down:
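Genetically altered yeast (DNA repair pathway); compound treatment; growth inhibition vs vehicle ctrl.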

Experiment [2] is described as follows: NCI Yeast Anticancer Drug Screen. Data for the mec2-1 strain (AID 157). The following applies: S. cerevisiae mec2-1 strain, at 50.0 µM, stronger effect = higher value. An outline of the steps: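 mec2-1 yeast strain, carrying an alteration in DNA damage repair or cell cycle control, was exposed to compounds; growth inhibition was measured relative to vehicle-treated controls.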

Experiment [3] in a line: NCI Yeast Anticancer Drug Screen. Data for the sgs1 mgt1 strain (AID 161).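 Also: 0% = growth of cultures given vehicle only.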 The note with it: S. cerevisiae sgs1 mgt1 strain, at 50.0 µM, stronger effect = higher value. The method, boiled down: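 Growth of a repair-deficient yeast mutant was monitored after compound treatment and expressed as inhibition relative to vehicle-treated cultures.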
Experiment [4] in a line: NCI Yeast Anticancer Drug Screen. Data for the cln2 rad14 strain (AID 165).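 Also: 0% = growth equal to vehicle treated cultures.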 The note with it: S. cerevisiae cln2 rad14 strain, at 50.0 µM, stronger effect = higher value. An outline of the steps: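 Yeast carrying cln2 and rad14 alterations (cell cycle control and DNA damage repair) were exposed to compounds. Growth inhibition was measured against vehicle-treated controls.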
Experiment [5] can be described thus: NCI Yeast Anticancer Drug Screen. Data for the bub3 strain (AID 167). The following applies: S. cerevisiae bub3 mutant strain, at 50.0 µM, stronger effect = higher value. The method, boiled down:
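Yeast carrying a defined mutation is treated with each compound, and growth is compared with that of vehicle-exposed cells to give inhibition.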

The nature of experiment [6]: NCI Yeast Anticancer Drug Screen. Data for the mlh1 rad18 strain (AID 175). The following applies: S. cerevisiae mlh1 rad18 strain growth inhibition; at 50.0 µM; stronger effect = higher value. The method, boiled down:
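Growth inhibition of the yeast strain was measured after compound exposure and expressed relative to vehicle-treated controls. The strain carries defined defects in DNA damage repair.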

Consider `CN1C(=O)c2ccccc2NC(=O)C12O[C@@H]2c1cccc(O)c1` (stereo partly specified), for which the growth inhibition in experiment [1] was 9%; in experiment [2] it was -0.55%; in experiment [3] it was 11.2%; in experiment [4], 8.9%; in experiment [5] it was 6.9%; in experiment [6], 8.05%.
With `COc1cc(-c2cc(=O)c3c(O)c(OC)c(OC)cc3o2)ccc1O`, the growth inhibition in experiment [1] is -34.3%; in experiment [2], -40.2%; in experiment [3], -28.5%; in experiment [4], -22.1%; in experiment [5] it was -36.6%; in experiment [6], -41.5%.
As for `CCNC(=O)OC1C=CS(=O)(=O)C1` (stereo unspecified), the growth inhibition in experiment [1] was 5.25%; in experiment [2], -9.45%; in experiment [3] it was -0.45%; in experiment [4], -5.55%; in experiment [5], 7.95%; in experiment [6] it was -10.2%.
Consider `O=[N+]([O-])c1cccc(N=Cc2ccccc2)c1`, for which the growth inhibition in experiment [1] is 7.25%; in experiment [2], 12.9%; in experiment [3] it was -7.4%; in experiment [4], 8.15%; in experiment [5], 13.8%; in experiment [6], 6.05%.
`Cc1ncc(Cl)c2cc3ccccc3cc12`: the growth inhibition in experiment [1] is -2.4%; in experiment [2], 2.1%; in experiment [3] it was -0.7%; in experiment [4] it was -24.6%; in experiment [5] it was -3.25%; in experiment [6] it was -7.55%.
Consider `CC(C)c1ccc(/C=C/C(=O)c2ccc(F)cc2)cc1`, for which the growth inhibition in experiment [1] is 14.6%; in experiment [2], 13.5%; in experiment [3] it was 16.5%; in experiment [4], 10.1%; in experiment [5], 5.05%; in experiment [6] it was 17.6%.
`COc1cccc(N=NN2CCCC2)c1`: the growth inhibition in experiment [1] is 16.2%; in experiment [2] it was 14.2%; in experiment [3], 17.8%; in experiment [4], 20.1%; in experiment [5] it was 7.15%; in experiment [6], 23.4%.
On to `CCN(CC)c1ccc2c(c1)Cc1ccccc1-2`, for which the growth inhibition in experiment [1] is 25.8%; in experiment [2] it was 1.15%; in experiment [3] it was 9.2%; in experiment [4] it was 4.4%; in experiment [5], -18.9%; in experiment [6] it was -5.65%.
Turning to `CCCC(=O)c1c(C)cc(C)cc1C`, the growth inhibition in experiment [1] was -6.6%; in experiment [2] it was -19.7%; in experiment [3], -24.4%; in experiment [4], 9.45%; in experiment [5], -7.55%; in experiment [6] it was 11.1%.
Consider `O=C1C(N=Cc2c(O)ccc3ccccc23)CON1C(c1ccccc1)(c1ccccc1)c1ccccc1` (stereo unspecified), for which the growth inhibition is 55.5% in experiment [1]; 37.5% in experiment [2]; 28.9% in experiment [3]; 20.1% in experiment [4]; 3.55% in experiment [5]; 40.5% in experiment [6].
Consider `N#CCCNCCC[Si]12OCCN(CCO1)CCO2`, for which the growth inhibition in experiment [1] was 6.5%; in experiment [2], 1.35%; in experiment [3], 10.5%; in experiment [4], 56.9%; in experiment [5], 7.15%; in experiment [6], 2.4%.
As for `CC1CN(C(=S)Nc2cccc3ccccc23)CC(C)O1` (stereo unspecified), the growth inhibition was 19.4% in experiment [1]; 36.5% in experiment [2]; 44.9% in experiment [3]; 22% in experiment [4]; 44.8% in experiment [5]; 7.8% in experiment [6].
For `O=C1CC2(CC(=O)N1CCc1c[nH]c3ccccc13)OCCO2`, the growth inhibition in experiment [1] was -1.35%; in experiment [2] it was 9.05%; in experiment [3] it was 10.1%; in experiment [4], -0.5%; in experiment [5] it was 20.6%; in experiment [6], -6.15%.
`CCOC(=O)C(CCCN=C(N)NC(=O)OCc1ccccc1)NC(=O)C(C(C)C)N1C(=O)c2ccccc2C1=O` (stereo unspecified): the growth inhibition was 93% (active) in experiment [1]; 78.5% (active) in experiment [2]; 96.2% (active) in experiment [3]; 52% in experiment [4]; 48.9% in experiment [5]; 96% (active) in experiment [6].
For the compound `S=C(Nc1ccccc1)Nc1ccccc1S`, the growth inhibition in experiment [1] is -15.4%; in experiment [2], -19.8%; in experiment [3], 6.75%; in experiment [4], -20.4%; in experiment [5], 14.7%; in experiment [6], -18.9%.
Turning to `C=CCCCC1CCCNC1=O` (stereo unspecified), the growth inhibition is 5.05% in experiment [1]; 10.2% in experiment [2]; -8.2% in experiment [3]; 8.1% in experiment [4]; 4.05% in experiment [5]; 0.45% in experiment [6].
Turning to `COc1cc(=O)cc2n(-c3cc(OC)c(O)c(OC)c3)c3ccccc3nc1-2`, the growth inhibition was 23.6% in experiment [1]; 0.1% in experiment [2]; 5.95% in experiment [3]; 6% in experiment [4]; -8.3% in experiment [5]; 23.5% in experiment [6].
On to `Nc1nnc(-c2ccc(Cl)cc2)o1`, for which the growth inhibition in experiment [1] is 21.3%; in experiment [2], -1.8%; in experiment [3], 21.2%; in experiment [4] it was 1.1%; in experiment [5], 0.05%; in experiment [6] it was 5.8%.
Regarding `CC1=C(OCCCl)C2CC1C1C(=O)N(c3ccccc3)C(=O)C21` (stereo unspecified), the growth inhibition in experiment [1] is -9.95%; in experiment [2], -29.1%; in experiment [3], -1.85%; in experiment [4], -0.4%; in experiment [5], -4.9%; in experiment [6] it was -4.75%.
In the case of `CCc1ccccc1NC(=O)C(=O)C1C(=O)N(c2ccccc2)N=C1N` (stereo unspecified), the growth inhibition in experiment [1] is -10.2%; in experiment [2] it was -31.4%; in experiment [3], -3%; in experiment [4], 21.4%; in experiment [5] it was -34.5%; in experiment [6], -22%.
On to `CCN(CC)CCOC(=O)Cc1ccc2c(=O)cc(-c3ccc(C)cc3)oc2c1`, for which the growth inhibition in experiment [1] was 7.75%; in experiment [2], -18.4%; in experiment [3], -13.6%; in experiment [4] it was 0.75%; in experiment [5], -1.55%; in experiment [6], -54.5%.
